PubChem BioAssay (NCATS)
Results filed as inconclusive are left out. The source made the active and inactive calls. Calls follow the shape of the dose curve; as a rule, active = well fitted curve in the direction sought with a large enough effect; inconclusive = small, poorly fitted or top-dose-only effect, or another doubt; inactive = no such curve, though single readings can be large; an effect the other way counts as inactive or inconclusive.

Experiments:
[1] = molecular target: Phospholipid hydroperoxide glutathione peroxidase GPX4 (Homo sapiens) (UniProt P36969); assay: Primary qHTS Assay for Inhibitors of Recombinant Selenoprotein Glutathione Peroxidase 4 (GPX4) (AID 1845192); also: nearly all actives have a fitted effect of over 65% in size; as to activity change, negative = inhibition: series mostly up to about 50 µM; % is scaled to controls: 0 for no effect and ±100 for the full control effect
Summary of the method: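 NADPH consumption followed by fluorescence at 340/450 nm, t=0 and after 15 min at room temperature. Reaction started with cumene hydroperoxide (0.5 mM final) after 30 min compound–GPX4 preincubation; final 200 nM GPX4, 100 nM GR, 1 mM GSH, 0.5 mM NADPH.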

[2] = Quantitative High-Throughput drug screen in 47 multiple myeloma cell lines against the NCATS MIPE library collection: Delta47_JCRB cell viability assay (AID 1918925; also: nearly all actives have a fitted effect of over 45% in size; also: potency is read from the fitted curve at half-maximal effect)
Summary of the method: (§1)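 Myeloma cells (500 per well) were exposed to MIPE 4.0 compounds by pin transfer and incubated 48 hours at 37C, 5% CO2. Viability was read as ATP by CellTiter-Glo luminescence, normalised to DMSO (100%) and media-only (0%) wells.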

[3] = Quantitative High-Throughput drug screen in 47 multiple myeloma cell lines against the NCATS MIPE library collection: EJM_DSMZ cell viability assay (AID 1918926; also: nearly all actives have a fitted effect of over 30% in size; also: potency is read from the fitted curve at half-maximal effect)
Summary of the method: as §1

[4] = Quantitative High-Throughput drug screen in 47 multiple myeloma cell lines against the NCATS MIPE library collection: AMO1_DSMZ cell viability assay (AID 1918927; also: nearly all actives have a fitted effect of over 30% in size; also: potency is read from the fitted curve at half-maximal effect)
Summary of the method: as §1

[5] = Quantitative High-Throughput drug screen in 47 multiple myeloma cell lines against the NCATS MIPE library collection: ARP1_JJKsccF8 cell viability assay (AID 1918928; also: nearly all actives have a fitted effect of over 40% in size; also: potency is read from the fitted curve at half-maximal effect)
Summary of the method: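 Cell viability inhibition in this qHTS is measured via ATP content (CellTiter-Glo) after 48 h drug exposure at 37 °C. Wells hold 500 cells; DMSO-treated wells define 100% and medium-only wells 0%.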

[6] = Quantitative High-Throughput drug screen in 47 multiple myeloma cell lines against the NCATS MIPE library collection: ARD_JJKsccE7 cell viability assay (AID 1918929; also: potency is read from the fitted curve at half-maximal effect)
Summary of the method: as §1

[7] = molecular target: Glutathione peroxidase 1 (Homo sapiens) (UniProt P07203); assay: Primary qHTS Assay for Inhibitors of Recombinant Selenoprotein Glutathione Peroxidase 1 (GPX1) (AID 1845191); also: nearly all actives have a fitted effect of over 65% in size
Summary of the method: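 NADPH consumption tracked by fluorescence at 340/450 nm between t=0 and t=15 min, room temperature. Final mix: 10 nM GPX1, 100 nM glutathione reductase, 1 mM GSH, 0.5 mM NADPH, 0.5 mM cumene hydroperoxide, 0.01% BSA; 30 min compound–enzyme preincubation.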

[8] = Quantitative High-Throughput drug screen in 47 multiple myeloma cell lines against the NCATS MIPE library collection: Karpas620_DSMZ cell viability assay (AID 1918959); also: nearly all actives have a fitted effect of over 30% in size; also: potency is read from the fitted curve at half-maximal effect
Summary of the method: as §1

[9] = Quantitative High-Throughput drug screen in 47 multiple myeloma cell lines against the NCATS MIPE library collection: FR4_PLB cell viability assay (AID 1918924; also: nearly all actives have a fitted effect of over 35% in size)
Summary of the method: as §1

Sequence of Glutathione peroxidase 1 (Homo sapiens) (P07203 whole entry, looked up): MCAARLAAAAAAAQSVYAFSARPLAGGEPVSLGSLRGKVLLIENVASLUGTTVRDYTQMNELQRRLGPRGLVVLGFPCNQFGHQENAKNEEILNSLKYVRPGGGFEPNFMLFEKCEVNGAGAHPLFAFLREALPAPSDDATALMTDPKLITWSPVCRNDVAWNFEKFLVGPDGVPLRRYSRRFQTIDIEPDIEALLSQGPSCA
Sequence of Phospholipid hydroperoxide glutathione peroxidase GPX4 (Homo sapiens) (P36969 whole entry, looked up): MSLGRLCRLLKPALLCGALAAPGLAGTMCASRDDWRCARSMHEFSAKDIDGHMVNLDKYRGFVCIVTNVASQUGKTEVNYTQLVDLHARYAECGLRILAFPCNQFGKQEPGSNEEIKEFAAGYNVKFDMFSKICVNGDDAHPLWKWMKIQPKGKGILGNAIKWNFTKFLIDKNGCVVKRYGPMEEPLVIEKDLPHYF

N[C@@H](C(=O)N[C@@H]1C(=O)N2C(C(=O)O)=C(Cl)CS[C@H]12)c1ccccc1
inactive: activity change, negative = inhibition [1] 3.64% [at 9.73 µM] | Potency [2] | Potency [3] | Potency [4] | Potency [5] | Potency [6]

CCCOc1ccc(C(=O)OCCN(CC)CC)cc1N
inactive: Potency [7] | Potency [1] | Potency [3] | Potency [4] | Potency [5] | Potency [8]

NC(=O)N1c2ccccc2CC(=O)c2ccccc21
inactive: Potency [1] | Potency [9] | Potency [2] | Potency [4] | Potency [5] | Potency [6] | Potency [8]

Nc1ccc(S(=O)(=O)Nc2ccccn2)cc1
inactive: Potency [7] | Potency [1] | Potency [3] | Potency [4] | Potency [5] | Potency [6] | Potency [8]

CCOC(=O)c1ccc(C#Cc2ccc3c(c2)C(C)(C)CCS3)nc1
inactive: Potency [7] | Potency [1] | Potency [4] | Potency [6] | Potency [8]

CC(=O)[C@H]1CC[C@H]2[C@@H]3CC=C4C[C@@H](O)CC[C@]4(C)[C@H]3CC[C@]12C
inactive: Potency [7] | Potency [1] | Potency [2] | Potency [4] | Potency [6] | Potency [8]

O=S(=O)(c1cccc2cnccc12)N1CCCNCC1
inactive: Potency [7] | Potency [1] | Potency [6]

COc1ccc2c(c1)c(CC(=O)OCC(=O)O)c(C)n2C(=O)c1ccc(Cl)cc1
inactive: Potency [7] | Potency [1] | Potency [4] | Potency [5] | Potency [8]

Cc1oc(=O)oc1CN1CCN(c2cc3c(cc2F)c(=O)c(C(=O)O)c2n3C(C)S2)CC1 (configuration not stated)
active: Potency [5] 14.8 µM
inactive: Potency [7] | Potency [1] | Potency [2] | Potency [4] | Potency [6] | Potency [8]

CCn1cc(C(=O)O)c(=O)c2cc(F)c(N3CCNCC3)cc21
active: Potency [5] 8.33 µM
inactive: Potency [7] | Potency [2] | Potency [4] | Potency [6] | Potency [8]

CCOc1cc(N)c(Cl)cc1C(=O)NCC1CN(Cc2ccc(F)cc2)CCO1 (configuration not stated)
inactive: Potency [7] | Potency [1] | Potency [2] | Potency [3] | Potency [5] | Potency [8]

CCC(=O)O[C@]1(C(=O)CCl)[C@@H](C)C[C@H]2[C@@H]3CCC4=CC(=O)C=C[C@]4(C)[C@@]3(F)[C@@H](O)C[C@@]21C
inactive: Potency [7] | Potency [1] | Potency [3]

CC1=CC(=O)c2ccccc2C1=O
inactive: Potency [1] | Potency [6]
active: Potency [2] 16.6 µM | Potency [3] 20.9 µM | Potency [5] 16.6 µM | Potency [8] 14.8 µM

CCCCCCNC(=O)n1cc(F)c(=O)[nH]c1=O
inactive: Potency [7] | Potency [1] | Potency [3] | Potency [8]
active: Potency [5] 8.33 µM

O=NN(CCCl)C(=O)NC1CCCCC1
inactive: Potency [7] | Potency [1] | Potency [3] | Potency [4] | Potency [5] | Potency [6] | Potency [8]

CN(CCOc1ccc(CC2SC(=O)NC2=O)cc1)c1ccccn1 (configuration not stated)
inactive: Potency [7] | Potency [1] | Potency [2] | Potency [4]
active: Potency [8] 0.0019 µM

N[C@@H](Cc1ccc(O)c(O)c1)C(=O)O
inactive: Potency [7] | Potency [1] | Potency [3] | Potency [6] | Potency [8]

COc1cnc(NS(=O)(=O)c2ccc(N)cc2)nc1
inactive: Potency [7] | Potency [1] | Potency [3] | Potency [5]

CCn1cc(C(=O)O)c(=O)c2cc(F)c(N3CCNCC3)nc21
inactive: Potency [7] | Potency [1] | Potency [2] | Potency [3] | Potency [8]

CC(C)OC(=O)OCOP(=O)(CO[C@H](C)Cn1cnc2c(N)ncnc21)OCOC(=O)OC(C)C
inactive: Potency [7] | Potency [1]
active: Potency [4] 20.9 µM | Potency [6] 23.5 µM

CN1CCCC(n2nc(Cc3ccc(Cl)cc3)c3ccccc3c2=O)CC1 (configuration not stated)
inactive: Potency [7] | Potency [1]
active: Potency [3] 1.05 µM | Potency [5] 6.62 µM

Cn1nnc2c(C(N)=O)ncn2c1=O
inactive: Potency [7] | Potency [1] | Potency [3] | Potency [4] | Potency [5] | Potency [6] | Potency [8]

CNNCc1ccc(C(=O)NC(C)C)cc1
inactive: Potency [7] | Potency [1] | Potency [3] | Potency [4] | Potency [8]

CCOC(=O)[C@H](CCc1ccccc1)N[C@H]1CS[C@H](c2cccs2)CN(CC(=O)O)C1=O
active: Potency [2] 2.96 µM | Potency [4] 1.32 µM | Potency [5] 11.8 µM | Potency [6] 1.66 µM | Potency [8] 4.69 µM
inactive: Potency [7] | Potency [1]

COc1ccc(C(=O)CC(=O)c2ccc(C(C)(C)C)cc2)cc1
inactive: Potency [7] | Potency [1]
active: Potency [3] 1.48 µM | Potency [4] 1.87 µM | Potency [5] 10.5 µM | Potency [6] 18.7 µM | Potency [8] 4.18 µM

CS(=O)(=O)c1ccc([C@@H](O)[C@@H](CO)NC(=O)C(Cl)Cl)cc1
active: Potency [6] 13.2 µM
inactive: Potency [7] | Potency [1] | Potency [3] | Potency [4] | Potency [8]

CNCC[C@H](Oc1cccc2ccccc12)c1cccs1
active: Potency [2] 2.35 µM | Potency [3] 0.935 µM | Potency [4] 26.4 µM | Potency [5] 18.7 µM | Potency [6] 23.5 µM | Potency [8] 23.5 µM
inactive: Potency [1]

COCCCOc1cc(C[C@@H](C[C@H](N)[C@@H](O)C[C@H](C(=O)NCC(C)(C)C(N)=O)C(C)C)C(C)C)ccc1OC
inactive: Potency [7] | Potency [1] | Potency [3] | Potency [4] | Potency [5] | Potency [8]
